For this assay, the system named is MIWI (PIWIL1) piRISC loaded with L1MC piRNA (30 nt). The assay can be described thus: pre-steady-state target cleavage rate (min^-1); MIWI and MILI are mouse PIWI proteins and EfPiwi is from a freshwater sponge; tags in brackets are library labels; higher = faster piRNA-guided slicing of the target. The note with it: guide: L1MC piRNA 5'p-UAACUAAAUACUAUGCAAGCUGUAGGUCCU
Summed up: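 At 33 °C in HEPES–potassium acetate buffer, a transcribed, DNA-blocked target RNA library […] was exposed for 0–8 or 0–960 min to 1 nM active affinity-purified piRISC carrying a single synthetic guide, with or without 500 nM GTSF1 partner protein. Uncleaved targets were sequenced and normalised to depth and to weakly complementary targets. With three trials pooled and k3 capped at 0.0001 min^-1, a burst-and-steady-state fit produced the pre-steady-state cleavage rate.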

Where [1] appears, read: auxiliary factor: 500 nM mouse GTSF1.
[2] abbreviates: auxiliary factor: none (no GTSF1).

This is an account of results in the supplement of paper PMC10338343.

± gives the standard deviation. Over roughly 8,200 sequences, “pre-steady-state target cleavage rate” has its median near 0.024; the highest 2% begin near 1.3. The full list was thinned out, with the highest values kept by preference.
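Note: 1 nM active piRISC with 0.1 nM target library at 33 °C single turnover.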

Consider AGGACCUACAGCUUGCAUAGUAUUAGUUA, for which the “pre-steady-state target cleavage rate” value by setting is: under setting [1], 0.385 ± 0.053; under setting [2], 0.00372 ± 0.003.
As to UGGACCUACAGCUUGCAUAGUAUAUAGUUA, the “pre-steady-state target cleavage rate” value came to 0.892 ± 0.062 under setting [1] and 0.0341 ± 0.0087 under setting [2].
Turning to AGGACGAACAGCUUGCAUAGUAUUUACAAA, the “pre-steady-state target cleavage rate” value worked out at 0.245 ± 0.037 under setting [1] and 0.00641 ± 0.0027 under setting [2].
For AGGACCUACAGCUUGCAUGGUAUUUAGUUA, the “pre-steady-state target cleavage rate” value is, setting by setting: under setting [1], 1.35 ± 0.073; under setting [2], 0.0615 ± 0.012.
Take UGGACCUAACAGCUUGCAUAGUAUUUAGUUA: the “pre-steady-state target cleavage rate” value is, setting by setting: under setting [1], 1.33 ± 0.061; under setting [2], 0.0609 ± 0.01.
Taken in the same sequence, the figures for AUGACCUACAGCUUGCAUAGUAUUUAGUUA were 1.06 ± 0.03 and 0.0859 ± 0.013.
For the sequence UGGACCUACAGCUUGCAUAGAAUUUACAAA, the “pre-steady-state target cleavage rate” value under setting [1] was found to be 0.29 ± 0.062.
As for UCGACCUACAGCUUGUAUAGUAUUUAGUUA, the “pre-steady-state target cleavage rate” value is, setting by setting: under setting [1], 1.7 ± 0.074; under setting [2], 0.0725 ± 0.015.
Turning to UCCUGCUUCAGCAUGCAUAGUAUUUAGUUA, the “pre-steady-state target cleavage rate” value is, setting by setting: under setting [1], 1.32 ± 0.078; under setting [2], 0.0171 ± 0.0036.
The corresponding values for UCGACCUACUGCUUGGAUAGUAUUUAGUUA are 1.67 ± 0.068 and 0.0575 ± 0.0089.
In the case of UGGACCUACAGCUUGGCAUAGUAUUUAGUUA, the “pre-steady-state target cleavage rate” value by setting is: under setting [1], 1.01 ± 0.26; under setting [2], 0.0197 ± 0.0048.
Take AGGUCCAACAGCUUGCAUAGUAUUUAGUUA: the “pre-steady-state target cleavage rate” value is, setting by setting: under setting [1], 1.5 ± 0.04; under setting [2], 0.0907 ± 0.014.
As to UCCUGCUACAGCCUGCAUAGUAUUUAGUUA, the “pre-steady-state target cleavage rate” value runs as follows: under setting [1], 0.976 ± 0.05; under setting [2], 0.0598 ± 0.011.
On to UCCUGCUAGAGCUUGCAUACUAUUUAGUUA, for which the “pre-steady-state target cleavage rate” value runs as follows: under setting [1], 0.248 ± 0.03; under setting [2], 0.0221 ± 0.0058.
UCCUGCGUACAGCUUGCAUAGUAUUUAGUUA: the “pre-steady-state target cleavage rate” value was determined as 1.33 ± 0.062 under setting [1] and 0.0785 ± 0.016 under setting [2].
UCGACCUACUGCUUGCAUACUAUUUAGUUA: the “pre-steady-state target cleavage rate” value runs as follows: under setting [1], 0.345 ± 0.014; under setting [2], 0.0294 ± 0.0065.
In the case of AGGACCUACAGGAAGCAUAGUAUUUACAAA, the “pre-steady-state target cleavage rate” value under setting [1] came out at 0.32 ± 0.064.
As for UCCUGGAUGUGCUUGCAUUGUUUUUAGUUA, the “pre-steady-state target cleavage rate” value under setting [1] turned out to be 0.0048 ± 0.0031.
Turning to UCGACCUACAGCGUUGCAUAGUAUUUAGUUA, the “pre-steady-state target cleavage rate” value under setting [1] amounted to 1.21 ± 0.073 and the “pre-steady-state target cleavage rate” value under setting [2] was determined as 0.0561 ± 0.01.
As to UCCUGCUUCAGCUUGCAUAGUAUUUAGUUA, the “pre-steady-state target cleavage rate” value under setting [1] stood at 1.19 ± 0.051 and the “pre-steady-state target cleavage rate” value under setting [2] was found to be 0.0684 ± 0.012.
Taken in the same sequence, the figures for AGGACCUACAGCUUGCAUAGUAUUUAGUA were 0.795 ± 0.042 and 0.0502 ± 0.014.
Consider UCCUGGAUCAGCUAGCAUAGUAUUUUCAAA, for which the “pre-steady-state target cleavage rate” value under setting [1] was determined as 0.0506 ± 0.015.
On to UCCUGGUACAGCUUGCAUAGUAAUUAGAUA, for which the “pre-steady-state target cleavage rate” value runs as follows: under setting [1], 0.209 ± 0.042; under setting [2], 0.00778 ± 0.0021.
As to UCCUCCUACAGCUUGCGUAGUAUUUAGUUA, the “pre-steady-state target cleavage rate” value runs as follows: under setting [1], 1.55 ± 0.078; under setting [2], 0.0225 ± 0.0064.
Take UCCUGGAUCAACUUGCAUAGUAUUUAGUUA: the “pre-steady-state target cleavage rate” value by setting is: under setting [1], 1.01 ± 0.051; under setting [2], 0.0248 ± 0.0054.
Consider UCGACCUACAGCUUCGCAUAGUAUUUAGUUA, for which the “pre-steady-state target cleavage rate” value turned out to be 1.33 ± 0.07 under setting [1] and 0.0168 ± 0.004 under setting [2].
Take UCCUGGAUGAGCUUGCAAAGUAUUUUGUUA: the “pre-steady-state target cleavage rate” value is, setting by setting: under setting [1], 0.267 ± 0.029; under setting [2], 0.0136 ± 0.0037.
Take UGGAGGAACAGCUUGCAUAGUAUUUAGAAA: the “pre-steady-state target cleavage rate” value is, setting by setting: under setting [1], 0.364 ± 0.037; under setting [2], 0.00934 ± 0.004.
Consider UGGACCUAGAGCUUGCUUAGUAUUUAGUUA, for which the “pre-steady-state target cleavage rate” value runs as follows: under setting [1], 1.18 ± 0.095; under setting [2], 0.0321 ± 0.0069.
The corresponding values for UCCUGGAUGUGCUUGCAUAGUAUUUUGUAA are 0.0569 ± 0.016 and 0.00775 ± 0.0023.
For UGGACCUACAGCUUGCAUAGUAUUAAGUUA, the “pre-steady-state target cleavage rate” value runs as follows: under setting [1], 0.719 ± 0.06; under setting [2], 0.0363 ± 0.006.
As for UCCACCUACAGCUUGCAUACUAUAUAGUUA, the “pre-steady-state target cleavage rate” value amounted to 0.178 ± 0.022 under setting [1] and 0.0112 ± 0.003 under setting [2].
As to AGGACCUACAGCUACGAUAGUAUUUAGUAA, under setting [1], the “pre-steady-state target cleavage rate” value is 0.153 ± 0.045.
For the sequence UCGACCUACAGCUUGCAUAGUAUUUAGAUA, the “pre-steady-state target cleavage rate” value came to 0.564 ± 0.043 under setting [1] and 0.0299 ± 0.0074 under setting [2].
The corresponding values for AGGACCUACAGCUUGCAUAGAAUUUUGUUA are 0.501 ± 0.047 and 0.0183 ± 0.0047.
As for UCGACCAACAGGUUGCAUAGUAUUUAGUUA, the “pre-steady-state target cleavage rate” value by setting is: under setting [1], 1.16 ± 0.049; under setting [2], 0.0326 ± 0.006.
As for UCCACCAACAGCUAGCAUAGUAUUUAGUUA, the “pre-steady-state target cleavage rate” value reads like this: under setting [1], 0.97 ± 0.033; under setting [2], 0.0197 ± 0.0045.
On to UCGACCUACGAGCUUGCAUAGUAUUUAGUUA, for which the “pre-steady-state target cleavage rate” value stood at 0.737 ± 0.077 under setting [1] and 0.0529 ± 0.011 under setting [2].
Turning to UCGACCUAACAGCUUGCAUAGUAUUUAGUUA, the “pre-steady-state target cleavage rate” value came out at 1.15 ± 0.069 under setting [1] and 0.0849 ± 0.017 under setting [2].
The corresponding values for UCGACCAACAGCUUGCUUAGUAUUUAGUUA are 1.47 ± 0.05 and 0.0416 ± 0.0081.
For UCCUGGAUCAGGUUGCAAAGUAUUUAGUUA, the “pre-steady-state target cleavage rate” value came out at 0.391 ± 0.036 under setting [1] and 0.0061 ± 0.0023 under setting [2].
The corresponding values for UCCUCCUACAGCUUGCAUACUAUUUAGAUA are 0.0831 ± 0.015 and 0.0075 ± 0.0022.
Take UCCACCUCAGCUUGCAUAGUAUUUAGUUA: the “pre-steady-state target cleavage rate” value is 0.878 ± 0.07 under setting [1] and 0.0436 ± 0.0088 under setting [2].
In the case of UGGACCUACAGCUUGCAAAGUAUUUAGUAA, the “pre-steady-state target cleavage rate” value reads like this: under setting [1], 1.13 ± 0.074; under setting [2], 0.0219 ± 0.006.
Regarding UCGACCUACAGCUUCCAUAGUAAUUAGUUA, the “pre-steady-state target cleavage rate” value under setting [1] amounted to 0.0526 ± 0.017.
Regarding UGGACCUACAGCUUGAAUAGUAUUUAGUUA, the “pre-steady-state target cleavage rate” value amounted to 1.63 ± 0.08 under setting [1] and 0.0423 ± 0.0078 under setting [2].
UCGACCUACAGCUUGGAUAGUAUUUAGAUA: the “pre-steady-state target cleavage rate” value was determined as 0.444 ± 0.05 under setting [1] and 0.0181 ± 0.0047 under setting [2].
The corresponding values for UCCUGGAUGUCGUGCAUAGUAUUUAGUUA are 0.031 ± 0.0083 and 0.00348 ± 0.0032.
In the case of UCCUGCCACAGCUUGCAUAGUAUUUAGUUA, the “pre-steady-state target cleavage rate” value by setting is: under setting [1], 1.2 ± 0.051; under setting [2], 0.0769 ± 0.013.
For UCGACCUACAGCAUGGAUAGUAUUUAGUUA, the “pre-steady-state target cleavage rate” value amounted to 1.59 ± 0.076 under setting [1] and 0.0294 ± 0.005 under setting [2].
Taken in the same sequence, the figures for UGGACCUACAUGCUUGCAUAGUAUUUAGUUA were 0.925 ± 0.054 and 0.0601 ± 0.013.
For UGUACCUACAGCUUGCAUAGUAUUUAGUUA, the “pre-steady-state target cleavage rate” value under setting [1] came out at 1.34 ± 0.049 and the “pre-steady-state target cleavage rate” value under setting [2] worked out at 0.0875 ± 0.013.
Regarding UGGACCUACUGCUUGGAUAGUAUUUAGUUA, the “pre-steady-state target cleavage rate” value reads like this: under setting [1], 1.65 ± 0.072; under setting [2], 0.0542 ± 0.0088.
On to UGGAGGAACAGCUUGCAUAGUAUUUAGUAA, for which the “pre-steady-state target cleavage rate” value turned out to be 0.754 ± 0.05 under setting [1] and 0.0519 ± 0.012 under setting [2].
Taken in the same sequence, the figures for UGGACCUACACCUUGCAUAGUAUAUAGUUA were 0.523 ± 0.041 and 0.0327 ± 0.007.
Turning to AGGACUCUACAGCUUGCAUAGUAUUUAGUUA, the “pre-steady-state target cleavage rate” value under setting [1] is 1.28 ± 0.069 and the “pre-steady-state target cleavage rate” value under setting [2] was found to be 0.0617 ± 0.011.
On to UCGACCAACAGCUUCCAUAGUAUUUAGUUA, for which the “pre-steady-state target cleavage rate” value is 0.0723 ± 0.016 under setting [1] and 0.0035 ± 0.0011 under setting [2].
For the sequence UCCUGCAACAGCAUGCAUAGUAUUUAGUUA, the “pre-steady-state target cleavage rate” value is, setting by setting: under setting [1], 1.36 ± 0.087; under setting [2], 0.0331 ± 0.0088.
For the sequence UGGACCUACAGCAUGCAUAGUAUUUAGAAA, the “pre-steady-state target cleavage rate” value reads like this: under setting [1], 0.5 ± 0.061; under setting [2], 0.00651 ± 0.0026.
With UCGACCUACAGCUUGACAUAGUAUUUAGUUA, the “pre-steady-state target cleavage rate” value by setting is: under setting [1], 0.952 ± 0.072; under setting [2], 0.00438 ± 0.0026.
Regarding UGCACCUUCAGCUUGCAUAGUAUUUAGUUA, the “pre-steady-state target cleavage rate” value reads like this: under setting [1], 1.08 ± 0.091; under setting [2], 0.0562 ± 0.011.
Turning to AGGACCUACAGCUUGCAUAGUAUUUAGUGA, the “pre-steady-state target cleavage rate” value amounted to 1.01 ± 0.085 under setting [1] and 0.0934 ± 0.018 under setting [2].
